Results on 40 compounds are retold here after PubChem BioAssay (NCI).

Structures are written as SMILES. Compounds without any hit were thinned out: in the full panel of roughly 83,000, 20% have a hit.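 Note: values are percent growth. 100 is the growth of untreated cells, values between 100 and 0 indicate rising inhibition; between -100 and 0 indicates cell death.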 Unmarked numbers belong to inactive results. Active and inactive are the calls of the source. Rule for the calls: active = growth percent below 10; inactive = the rest.

The test system of the experiment is MDA-MB-468 breast. Kind of experiment: NCI-60 one-dose screen, 48 h (100 = growth as untreated, 0 = no growth, -100 = all killed). The conditions noted are these: 10 µM unless noted.
In the case of `NC(N)=N/N=C(/c1ccccc1)c1ccccc1F`, the growth was 29.1%.
In the case of `CCC(=O)Oc1ccc(/C=N/NC(N)=S)nc1` it was 18.7%; in that of `O=C(c1ccccc1)C(O)C(Br)(CBr)c1ccccc1` (stereo not given), 50.7%.
In the case of `CCc1ccccc1C(=O)N(CC)CC` it was 116%; in that of `O=c1oc2ccc(Cl)cc2c(=O)n1-c1cc(C(F)(F)F)cc(C(F)(F)F)c1`, -8.67% (active).
As to `Clc1ccc([I+]c2ccc(Cl)cc2Cl)c(Cl)c1`, the growth was -37.9% (active).
The same measure for `CC(=O)C1=C(O)C=C2Oc3c(C(=O)/C=C/c4ccccc4)c(O)c(C)c(O)c3[C@]2(C)C1=O`: 30.3%; for `Cc1cc[c-]cc1.Fc1c[c-]c(-c2ccccn2)c(F)c1.[Pt+2].c1ccc(P(C[PH+](c2ccccc2)c2ccccc2)c2ccccc2)cc1`: -2.46% (active).
In the case of `C=CCNc1nnc(C)s1` it was 104%.
The same measure for `COc1ccc2c(c1)c(-c1nc(-c3c[nH]c4ncccc34)cs1)cn2CCCN1CCOCC1`: 42%.
`CC(C)N(CCOc1cccc(-c2nc3sccn3c2-c2ccnc(S(C)(=O)=O)n2)c1)C(C)C`: the growth is -2.25% (active).
The same measure for `Cc1ccc(/C=C(\C#N)n2nnc3cc(Cl)c(Cl)cc32)cc1`: 22.3%; for `COc1cc(-c2nn(C(C)(C)C)cc2-c2ccnc(NCCCNS(=O)(=O)c3ccc(Cl)cc3)n2)ccc1Cl`: 63.7%.
The same measure for `C[C@]12CCC(=O)C=C1CC[C@H]1[C@@H]3C[C@@H](O)[C@](O)(C(=O)CO)[C@@]3(C)C[C@H](O)[C@@]12F`: 128%.
In the case of `COc1ccc(NS(=O)(=O)c2ccc(-c3cnc(C4CC4)o3)cc2)cc1Cl` it was 9.75% (active); in that of `CN1CCN(Cc2ccc(NC(=O)c3cncc(C#Cc4cnc5ccc(N6CCSCC6)nn45)c3)cc2C(F)(F)F)CC1`, -74.2% (active); in that of `CCOC(Cc1c(N)[nH]c(=S)[nH]c1=O)OCC`, 101%.
As for `OC1CCN(CCCOc2c3ccccc3nc3c2oc2ccc(Cl)cc23)CC1`, the growth was -8.36% (active).
Consider `CC(=O)OC(C(=O)c1ccccc1)c1ccccc1` (stereo not given), for which the growth is 109%.
In the case of `COc1ccc(C2OC(N)=C(O)C2=O)cc1OC` (stereo not given) it was 109%; in that of `O=C(CCC(=O)N1CCOCC1)OCCCCCCSc1ccc([N+](=O)[O-])c2nonc12`, -43.1% (active); in that of `Cc1cc2cc3cc(C)c(N(C)C)cc3nc2cc1N(C)C`, 23.9%.
In the case of `CC(C)c1[nH]nc2c(NCc3ccc(-c4ccccn4)cc3)nc(SCCN)nc12` it was -60.3% (active); in that of `CCC(=O)Oc1cc(/C=C/C(=O)O[C@H]2C[C@H]3CN4CCc5c([nH]c6cc(OC)ccc56)[C@@H]4C[C@@H]3[C@@H](C(=O)OC)[C@@H]2OC)ccc1OC`, 71.3%; in that of `Cc1ccc2nc(-c3ccc(N=Cc4ccccc4O)cc3)sc2c1`, 86.4%.
The same measure for `CCN(CC)c1ccc(/C=N/NC(=O)Cc2ccc(Nc3ccnc(C(F)(F)F)c3)cc2)c(O)c1`: 26.1%.
`C[C@H](c1nc2ccc(C#N)cc2[nH]1)[C@H]1CC[C@H]2[C@@H]3CCC4=CC(=O)CC[C@]4(C)[C@H]3CC[C@]12C`: the growth is 15.6%.
In the case of `COc1cc(NC(=O)C#Cc2ccccc2)c(OC)cc1Cl` it was 70.9%; in that of `CCOC(=O)C1OC1(c1ccccc1)c1ccccc1` (stereo not given), 104%; in that of `CCCCC(CCCCCC(CCCC)NCc1ccc2c(c1)OCO2)NCc1ccc2c(c1)OCO2` (stereo not given), -90.7% (active).
The same measure for `Oc1ccccc1/C=N/NC(=S)NC1CC2C=CC1C2` (stereo not given): 73.1%; for `C[C@H](Nc1ncnc2ccc(-c3cnc(Cl)c(NS(C)(=O)=O)c3)cc12)c1ccccc1`: -62.4% (active); for `Cc1cc(C(=C2C=CC(=Nc3ccccc3)C=C2)c2ccc(Nc3ccccc3)cc2)ccc1N`: -84.2% (active).
The same measure for `O=C(CCCCCCN1CC(=O)N2[C@H](c3ccc(Br)cc3)c3[nH]c4ccccc4c3C[C@@H]2C1=O)NO`: 33.9%.
As for `CN(C)CCOC(=O)Nc1ccc(Cl)cc1`, the growth was 104%.
In the case of `O=c1n(Cc2ccc3ccccc3c2)ccn1Cc1ccc2ccccc2c1` it was 94.3%; in that of `CC(=C(c1ccc(OCCN(C)C)cc1)c1ccc(OCCN(C)C)cc1)c1ccc(Cl)cc1`, -81.1% (active); in that of `O=C(CCCC(=O)Nc1ccc(Cn2nnc3cc(Cl)c(Cl)cc32)cc1)Nc1ccc(CN2N=NC3C=C(Cl)C(Cl)=CC32)cc1` (stereo not given), 59.1%.
The same measure for `Cc1onc(-c2ccccc2Cl)c1C(=O)N[C@@H]1C(=O)N2[C@@H]1SC(C)(C)[C@@H]2C(=O)O`: 109%; for `COc1cc(-c2nn(-c3ccc(NC(=O)c4cc(Cl)cc(Cl)c4)cc3)cc2-c2ccncc2)ccc1Cl`: 89.2%.
